High-throughput results from PubChem BioAssay.
Shown are actives, neighbours in structure and some others; about 21% of the full set was active somewhere.
Pf growth 48h: inhibits P. falciparum growth in the first generation, 48 h; P. falciparum luciferase growth in erythrocytes, 48 h; Potency, µM (titrated, usually from 28.7 µM), for the others: at the highest dose activity change, negative = inhibition, usual class: inhibitors; 310,000 compounds, 5.9% hits; AID 504832; further: potency means the concentration at half of the fitted maximal effect; on the % scale 0 is the no-effect control and ±100 the full control effect
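Growth was read as firefly luciferase luminescence after a 48 h, 37 C, 5% CO2 exposure of compounds to reporter-bearing P. falciparum cultures (0.1% parasitemia, 2% hematocrit final) in Albumax-supplemented RPMI 1640.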
NS1 function inh: blocks influenza NS1 protein function; Potency, µM (top dose mostly 46.1 µM), without a hit: top-dose activity, positive = more growth; 270,000 compounds, 0.4% hits; calls by dose curve; further: potency means the concentration at half of the fitted maximal effect; actives are rising curves; nearly all actives have a fitted effect of over 50% in size
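A cell-based growth assay was used: compounds that relieve NS1-induced slow growth of budding yeast raise OD600. Assay medium was yeast nitrogen base with ammonium sulphate and -URA supplement, pH 6.0, with 2% galactose.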
Cycloheximide cs: counter-screen for Shiga toxin inhibitors: cycloheximide protein synthesis inhibition. cell reporter, cycloheximide protein synthesis inhibition counterscreen. max response, %. 300,000 compounds, 12% hits. AID 2314; in the data active means max response mostly above about 13%, no sharp cut-off; inactive means mostly below about 14%; further: read at 38.3 µM for the half of the compounds with a filed dose; 0% is about no effect
Pf growth 96h: inhibits malaria parasite growth, 96 h; P. falciparum luciferase reporter growth, 96 h; Potency, µM (top dose mostly 28.7 µM), for inactives: at the top dose activity change, negative = inhibition, hits mostly inhibitors; 320,000 compounds, 6.9% hits; further: potency means the concentration at half of the fitted maximal effect; on the % scale 0 is the no-effect control and ±100 the full control effect
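Plates of compound plus infected erythrocytes (2% hematocrit, 0.05% parasitemia final) incubate 96 hours, 37 C, 5% CO2. Detection reagent added; reduced luminescence from the parasites' luciferase reporter flags inhibition.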
Sm TGR block: inhibitors of Schistosoma mansoni thioredoxin glutathione reductase | Q962Y6 | purified TGR, DTNB reduction, TNB absorbance 405 nm | Potency, µM (top dose mostly 114 µM), for inactives: at the top dose activity change, negative = inhibition, hits mostly inhibitors | 360,000 compounds, 3% hits | AID 485364; further: potency means the concentration at half of the fitted maximal effect; on the % scale 0 is the no-effect control and ±100 the full control effect; nearly all actives have a fitted effect of over 60% in size
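TGR 20 nM + NADPH 100 uM (dispensed conc.), cpd preinc 15 min RT; start with NADPH (500 uM addition) then DTNB (15 mM addition). Kinetic TNB absorbance, 405 nm filter. Four-parameter Hill fit across titration.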
Shiga inhibitor: Shiga toxin inhibition. Vero cells, Shiga toxin protein synthesis inhibition reporter. inhibition, % at 38.7 µM. 290,000 compounds, 9.2% hits. AID 2315; in the data active means inhibition mostly above about 28%, no sharp cut-off; inactive means mostly below about 43%; further: 0% is about no effect
Numbers without * were called inactive; [ ] = another dose, or the depositor's remark. Unless noted, the call rests on the fitted dose curve; in most records, active means well fitted curve in the direction sought with a large enough effect; inconclusive means small, poorly fitted or top-dose-only effect, or another doubt; inactive means no such curve, though single readings can be large; an effect the other way counts as inactive or inconclusive.

Cc1cc(C)n2nc(C(=O)N/N=C/c3cccc(Cl)c3)nc2n1 was read as Pf growth 48h 0.0%, NS1 function inh -4.2%, Cycloheximide cs 9.4*, Pf growth 96h 62.5%, Sm TGR block 6.9% and Shiga inhibitor 33.8.
For CC(=O)Nc1ccc(OCC(O)Cn2nc(C)c(C(C)=O)c2C)cc1 (stereo not drawn) the results were Pf growth 48h -1.8%, NS1 function inh -1.1%, Cycloheximide cs -5.0, Sm TGR block 5.4% and Shiga inhibitor -1.4.
For O=C(Nc1ccc(-c2nc3cc(NC(=O)c4ccccc4F)ccc3o2)cc1)c1ccccc1F the results were Sm TGR block 0.4%.
`O=C(Nc1cc(-c2ccccc2)[nH]n1)c1ccccc1F` gave Pf growth 48h 191.4%, NS1 function inh -50.3%, Cycloheximide cs 41.6*, Pf growth 96h 0.0%, Sm TGR block -18.0% and Shiga inhibitor 104.6*.
`CCc1ccc(C(=O)NCc2ccc(Cl)cc2Cl)cc1` gave Pf growth 48h 1.3%, NS1 function inh -31.5%, Cycloheximide cs 14.3, Pf growth 96h 3.4%, Sm TGR block -6.1% and Shiga inhibitor 47.0.
COC1CCCN(C(=O)c2ccc(OC3CCN(CCc4ccccc4)CC3)cc2)C1 (stereo not drawn) was read as Pf growth 48h 10.8%, NS1 function inh 1.6%, Cycloheximide cs 9.7, Pf growth 96h inconclusive, Sm TGR block -1.7% and Shiga inhibitor -24.0.
Screening CCc1ccc(NC(=O)Nc2ccc3c(c2)CCC3)cc1 returned Pf growth 48h 46.9%, NS1 function inh 11.9%, Cycloheximide cs 31.9*, Pf growth 96h 21.6%, Sm TGR block -0.9% and Shiga inhibitor 61.6*.
For O=C(O)c1ccc2c(=O)n(-c3ccc(F)c(Cl)c3)c(=S)[nH]c2c1 the results were Pf growth 48h 1.7%, NS1 function inh 2.9%, Cycloheximide cs -3.0, Pf growth 96h -6.5%, Sm TGR block 4.6% and Shiga inhibitor -3.9.
Screening O=C(C1CCN(S(=O)(=O)c2ccc(F)cc2)CC1)N1CC=C(c2ccccc2)CC1 returned Pf growth 48h 10.4µM*, NS1 function inh -12.5%, Cycloheximide cs -1.6, Pf growth 96h -5.1%, Sm TGR block inconclusive and Shiga inhibitor -2.7.
Screening O=C1C=C(c2cccc(Cl)c2)C[C@@H](c2ccc(Cl)cc2)C1 returned Pf growth 48h 3.29µM*, Pf growth 96h 2.08µM* and Sm TGR block -16.5%.
Screening Cc1c(-c2ccccc2)[n+](=O)c2c(n1[O-])CCCCC2 returned Pf growth 48h 13.8%, NS1 function inh 13.8%, Cycloheximide cs 1.2, Pf growth 96h 4.6%, Sm TGR block -6.5% and Shiga inhibitor -4.0.
`O=C(COc1ccc(S(=O)(=O)N2CCOCC2)cc1)N1CCN(c2ccccc2)CC1` gave Pf growth 48h inconclusive, NS1 function inh -17.4%, Cycloheximide cs -1.2, Pf growth 96h 88.0%, Sm TGR block 0.4% and Shiga inhibitor 7.7.
Screening Cc1ccc(N2CC(NC(=O)c3ccco3)CC2=O)cc1C (stereo not drawn) returned Sm TGR block 1.6%.
For CCOCCCNC(=O)C(NC(=O)c1ccc(NC(C)=O)cc1)c1ccc(Cl)cc1 (stereo not drawn) the results were Pf growth 48h 6.4%, NS1 function inh 0.4%, Cycloheximide cs 1.3, Pf growth 96h inconclusive, Sm TGR block -5.7% and Shiga inhibitor -12.7.
Screening CN1/C(=C\C(=O)c2cccs2)Sc2ccccc21 returned Pf growth 48h 87.5%, NS1 function inh -52.5%, Cycloheximide cs 39.4*, Pf growth 96h -17.2%, Sm TGR block -30.4% and Shiga inhibitor 89.7*.
`COc1cc(-c2noc(-c3ccccc3C(=O)NCc3ccco3)n2)cc(OC)c1OC` gave Pf growth 48h -22.0%, NS1 function inh -23.5%, Cycloheximide cs 12.0, Pf growth 96h inconclusive, Sm TGR block -15.3% and Shiga inhibitor 28.0.
O=C1C2C3CCC(C3)C2C(=O)N1c1ccc(OS(=O)(=O)c2ccccc2)cc1 (stereo not drawn) was read as Pf growth 48h 70.1%, NS1 function inh -5.5%, Cycloheximide cs 33.0*, Pf growth 96h 1.8%, Sm TGR block 21.7% and Shiga inhibitor 78.3*.
`CCN(CC)CCNC(=O)c1cc2c(-c3cccc(OC)c3)nn(C)c2s1` gave Pf growth 48h 1.47µM*, NS1 function inh 2.8%, Cycloheximide cs -1.1, Pf growth 96h inconclusive, Sm TGR block 0.0% and Shiga inhibitor 2.8.
`CCOc1ccccc1N(C)C(=O)CCS(=O)(=O)c1ccc2c(c1)NC(=O)C(C)S2` (stereo not drawn) gave Pf growth 48h inconclusive, NS1 function inh 4.4%, Cycloheximide cs -10.2, Pf growth 96h 104.2%, Sm TGR block 35.5µM* and Shiga inhibitor -6.9.
Screening COc1ccc(C(=O)Nn2c(SCC(=O)NCc3ccccc3)nc3ccccc3c2=O)cc1 returned NS1 function inh -7.3%, Cycloheximide cs 50.8*, Pf growth 96h inconclusive, Sm TGR block -20.8% and Shiga inhibitor 43.8.
Screening O=C(Nc1cc(F)ccc1F)c1ccc(-n2cncn2)c([N+](=O)[O-])c1 returned Pf growth 48h 11.8%, Pf growth 96h 13.0% and Sm TGR block 2.6%.
Screening CCOC(=O)c1ccc(NC(=S)N(CCCN2CCN(CC)CC2)Cc2cccs2)cc1 returned Pf growth 48h 8.28µM*, NS1 function inh inconclusive, Cycloheximide cs -2.4, Pf growth 96h -3.2%, Sm TGR block 2.6% and Shiga inhibitor -10.8.
For CC(=O)NCCC(=O)NCc1ccc(F)cc1 the results were NS1 function inh 4.0%, Cycloheximide cs -1.7, Pf growth 96h 19.1%, Sm TGR block -1.0% and Shiga inhibitor -6.3.
For Nc1ccc2c(c1Cl)C(=O)c1ccc(N)c(Cl)c1C2=O the results were Pf growth 48h 102.9%, NS1 function inh 6.4%, Cycloheximide cs 33.8*, Pf growth 96h 122.0%, Sm TGR block -1.2% and Shiga inhibitor 70.0*.
Screening O=C(O)/C=C/c1cn(Cc2ccccc2Cl)nc1-c1ccccc1 returned Pf growth 48h 8.9%, NS1 function inh 3.5%, Cycloheximide cs 6.4, Pf growth 96h -11.2%, Sm TGR block 12.7% and Shiga inhibitor 14.7.
For Cc1cc(C)cc(N(C(=O)Cn2nnc3ccccc32)C(C(=O)NCc2ccco2)c2ccncc2)c1 (stereo not drawn) the results were Pf growth 48h -21.2%, NS1 function inh -8.9%, Cycloheximide cs 11.1, Pf growth 96h 17.8%, Sm TGR block 35.5µM* and Shiga inhibitor 34.2.
